Test results published in PubChem BioAssay AID540364 (The Scripps Research Institute Molecular Screening Center, 2011).
In all, about 360,000 compounds went through this assay and about 2,000 (0.56%) were called active.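 Rule for the calls: active = activation above the average of all compounds screened plus 3 SD, cutoff fixed separately per campaign (cut at about 7.5% in these data); inactive = the rest.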 The sample as a whole holds a higher share of actives than the screen did.

Assay: FXN promoter activators, primary screen, cell-based, luciferase luminescence, HEK293 lucGAA850 (AID 540364);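 note: 0% = DMSO wells and 100% = 10 µM SAHA wells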
Settings: HEK293 lucGAA850 FXN promoter luciferase reporter, 24 h; at 6 µM; active compounds read high; percent of 10 µM SAHA response

Structure (SMILES)	activation
COc1ccc(CNC(=O)[C@@H]2CC=C[C@@H]3CCN(C4CC4)C(=O)[C@@H]32)cc1	-0.64% (inactive)
CCCCCCCCCCCC(=O)O	9.07% (active)
COc1cccc(N(C(=O)c2ccn[nH]2)C2(C(=O)Nc3c(C)cccc3C)CCCCC2)c1	-6.45% (inactive)
COC(=O)[C@]1(Cc2ccccc2)N[C@H](CN(C)S(=O)(=O)c2ccc(OC(F)(F)F)cc2)[C@@H]2C(=O)N(Cc3ccccc3)C(=O)[C@@H]21	-3.69% (inactive)
Cc1ccc(-c2ccc(CN3C(C(C)C)C(=O)N(Cc4cn(CCC5OCCO5)nn4)CCS3(=O)=O)cc2)cc1 (configuration not stated)	-0.96% (inactive)
CC(C)(C)c1ccc(C(=O)NNC(=O)Cc2ccccc2)cc1	3.03% (inactive)
Cc1ccc(CNC(=O)Nc2nnc([C@H]3C[C@H](O)[C@@H](CO)O3)s2)cc1	0.3% (inactive)
Cc1ccc(S(=O)(=O)N(CC(=O)N/N=C/c2ccc(F)cc2)c2cccc3cccnc23)cc1	-4.8% (inactive)
Cc1c(-c2ccccc2)nc(N)c(C#N)c1-c1cccs1	8.43% (active)
C/C(Cc1ccccc1)=N\NC(=O)CNC(=O)c1ccc2c(c1)OCCO2	-1.21% (inactive)
COc1ccc(CCNC(=O)C(=O)NCC2OCCN2S(=O)(=O)c2ccc(F)cc2)cc1OC (configuration not stated)	-0.5% (inactive)
COc1ccc2c(c1)C(=C(C#N)C#N)C(=O)N2CCc1ccccc1	1.6% (inactive)
CCOc1ccc(CCNC(=O)C2CCN(c3ccc(N4CCOCC4)nn3)CC2)cc1OCC	2.52% (inactive)
O=C1[C@H]2[C@@H](c3ccc(C(F)(F)F)cc3)N[C@]3(CCCN(Cc4ccc(Cl)cc4)C3=O)[C@H]2C(=O)N1Cc1ccccc1	-7.53% (inactive)
COc1ccc(CN2[C@@H](CC(=O)O)c3cc(F)ccc3S2(=O)=O)cc1	1.09% (inactive)
Cc1cc(NC(=O)Nc2ccccc2[N+](=O)[O-])no1	3.8% (inactive)
COc1ccc(/C=C/C(=O)c2c(O)cc(OC)cc2OC)cc1	1.23% (inactive)
COc1ccc(C(O)c2nc(-c3ccc(OC)nc3)cs2)cc1 (configuration not stated)	0.21% (inactive)
Cc1cc(-c2n[nH]c(=S)n2/N=C/C(Br)=C/c2ccccc2)n[nH]1	-0.09% (inactive)
COc1ccc(C(C#N)Nc2ccc(C)cc2)cc1 (configuration not stated)	-0.7% (inactive)
Cc1ccc(OCc2nc(C#N)c(N3CCCC3)o2)cc1	1.46% (inactive)
CNC(=O)c1cccc2nc3ccccc3nc12	3.97% (inactive)
COCCNc1ncnc2c1ncn2[C@H]1CN(CCN2CCOCC2)C[C@@H](CO)O1	0.56% (inactive)

Structure (SMILES)	activation
Oc1cccc2cc(-c3ccncc3)cnc12	2.66% (inactive)
CC1(C(=O)N/N=C/c2cc3c(cc2Br)OCO3)CC1(Br)Br (configuration not stated)	8.27% (active)
CC[C@]1(C(=O)OC)[C@H]2C(=O)N(C)C(=O)[C@H]2[C@H]2CN(C)C(=NCc3ccccc3)N21	-0.41% (inactive)
CCN(CC)CCN1C(=O)C2C(C(=O)Nc3ccc(Br)cc3)C3C=CC2(O3)C1C(=O)NC1CCCCC1 (configuration not stated)	-1.41% (inactive)
COc1ccc(/C=C/C(=O)Nc2ccc(C)cc2)cc1S(=O)(=O)N1CCOCC1	-0.63% (inactive)
CCOC(=O)c1nn(-c2cccc(C)c2)cc1C(=O)c1ccccc1	6.71% (inactive)
Cc1ccc(Nc2nc(-c3ccc(O)cc3O)cs2)nc1	2.15% (inactive)
CC1(Oc2ccccc2-c2ccno2)CCN(Cc2ccc(-c3ccccc3)o2)C1 (configuration not stated)	1.3% (inactive)
COc1cc(C=NC2CCCCC2)ccc1O	-0.66% (inactive)
CC[C@]1(C(=O)OC)[C@H]2C(=O)N(Cc3ccccc3)C(=O)[C@H]2[C@H]2CN=C(SCc3ccccc3)N21	15.5% (active)
COc1ccccc1-c1nc(C(F)(F)F)c(OC)o1	0.69% (inactive)
COc1ccc(-c2cc(C(F)(F)F)nc(S(C)(=O)=O)n2)cc1OC	16.9% (active)
COc1ccc([C@@H]2[C@@H]3C(=O)N(C(C)(C)C)C(=O)[C@@H]3[C@]3(Cc4ccccc4)C(=O)N(c4cccc(Br)c4)C(=O)N23)cc1	0.35% (inactive)
NC(=S)NN=C1CCCC(C(F)(F)F)C1 (configuration not stated)	-0.39% (inactive)
CCOC(=O)C1CCN(C(=O)CN2C(=O)NC(C)(c3ccc4cc(OC)ccc4c3)C2=O)CC1 (configuration not stated)	-1.63% (inactive)
CCOCCCNC(=O)c1cc2c(=O)n3ccccc3nc2s1	3.92% (inactive)
CSc1ccc(CN2CCC2(C)C(=O)NCc2ccccc2Br)cc1 (configuration not stated)	0.95% (inactive)
CN(C)S(=O)(=O)c1ccc2oc(SCC(=O)Nc3ccccc3F)nc2c1	7.74% (active)
C[C@@]12C(=O)N(c3cccc(Br)c3)C(=O)N1[C@H](c1ccc(Cl)cc1)[C@@H]1C(=O)N(C3CCCCC3)C(=O)[C@@H]12	7.88% (active)
COc1ccc(CN2CCCC(C(=O)c3ccc(Cl)cc3)C2)cc1Cn1cncn1 (configuration not stated)	1.04% (inactive)
O=C(O)CCCCCCCCCC[n+]1ccccc1	0.28% (inactive)
Cc1nc(-c2ccc(F)cc2)c(CC(=O)Nc2cc(S(=O)(=O)N3CCCCC3)ccc2C)s1	18.7% (active)
CC[C@]1(C(=O)OC)[C@H]2C(=O)N(Cc3ccccc3)C(=O)[C@H]2[C@H]2CN=C(SCc3ccc(C#N)cc3)N21	13.3% (active)

Structure (SMILES)	activation
CC(C)(C)NC(=O)NCc1ccco1	0.33% (inactive)
CC1CCc2c(sc3nc4n(c(=O)c23)CCS4)C1 (configuration not stated)	3.94% (inactive)
Cc1ccc(C2C(C#N)C(C#N)N3CCCN23)cc1 (configuration not stated)	3.84% (inactive)
CNC(=O)c1ccc(CN(C)C(=O)c2cc(C3CC3)nc3c2cnn3C(C)C)cc1	1.69% (inactive)
OC(c1ccc(Cl)c(F)c1)c1ncc(-c2ccccc2Cl)[nH]1 (configuration not stated)	0.22% (inactive)
NC(c1csc(NC(=O)Nc2cccc(C(F)(F)F)c2)n1)C1CCCCC1 (configuration not stated)	0.57% (inactive)
CC(C)CCC(C)NC(=O)c1ccc2nccnc2c1 (configuration not stated)	9.19% (active)
COc1ccc(C2Nc3ccccc3C(=O)N2Cc2ccccc2)cc1Cn1nnc2ccccc21 (configuration not stated)	-2.6% (inactive)
O=C(COc1ccc2ccc(=O)oc2c1)NCC(O)c1ccccc1 (configuration not stated)	1.75% (inactive)
CC(C)NC(=O)C1(C)CCCCN1Cc1cccc(C(F)(F)F)c1 (configuration not stated)	0.98% (inactive)
O=C(CC1NCCNC1=O)Nc1cc(Cl)cc(Cl)c1 (configuration not stated)	1.12% (inactive)
COc1ccc(N(CCC#N)S(=O)(=O)c2ccc(Cl)cc2)cc1	9.52% (active)
CCOc1ccc2[nH]c(=O)c(CN(Cc3nnnn3CCc3ccccc3)CC3CCCO3)cc2c1 (configuration not stated)	1.4% (inactive)
CCc1ccc(N(C(=O)c2csnn2)C(C(=O)NC2CCCCC2)c2ccncc2)cc1 (configuration not stated)	8.57% (active)
CN(C)CCNC(=O)c1cccc(-c2cnc3c(NC=O)cc(-c4cccc(C(F)(F)F)c4)cn23)c1	-0.71% (inactive)
CCOC(=O)C1Sc2[nH]c(=O)sc2C(c2ccc(Cl)cc2)C1C(=O)OCC (configuration not stated)	-10.5% (inactive)
O=C(CN1C(=O)NC2(CCCC2)C1=O)NCC1CCCO1 (configuration not stated)	0.59% (inactive)
CCOC(=O)C1=C(CC)Nc2ccccc2N=C1NC(=O)c1cccc(S(=O)(=O)N2CCCC2)c1	-2.08% (inactive)
Cc1cccc(C)c1N1C(=O)CN(Cc2ccccc2)C1=S	2.98% (inactive)
COc1ccc(OC)c(NC(=O)CSc2nc3cccnc3n2C)c1	1.38% (inactive)
Fc1ccccc1/C=N/Nc1cc(N2CCCCC2)ncn1	8.75% (active)
CCCN=C1N(C)C[C@@H]2[C@@H]3C(=O)N(Cc4ccccc4)C(=O)[C@@H]3[C@](C)(C(=O)OC)N12	-0.73% (inactive)
Cc1cccn2c(=O)c3cc(C(=O)NC4CCCCC4)sc3nc12	2% (inactive)

Structure (SMILES)	activation
c1c2c(cc3sc(N4CCCCC4)nc13)OCCO2	-6.92% (inactive)
COC(=O)CCSc1cc([N+](=O)[O-])cc2c1c(C1OCCS1)nn2-c1ccccc1 (configuration not stated)	4.76% (inactive)
O=C1COc2ccc(C(=O)COC(=O)c3cccnc3Cl)cc2N1	1.97% (inactive)
CCOc1ccc(NC(=S)N2CCCCCC2)cc1	1.3% (inactive)
COc1ccc(Cl)cc1NC(=O)CN(C)C(=O)CCCc1c[nH]c2ccccc12	9.56% (active)
Cc1ccc(NC(=O)c2ccc(Oc3ncccn3)cc2)cc1	3.47% (inactive)
CC(=O)c1cnc(-c2ccccc2)s1	-1.26% (inactive)
CCOC(=O)C(=Cc1ccccc1)C(=O)c1ccccc1	-4.25% (inactive)
O=C(O)c1ccc(N/N=C/c2ccc3ncccc3c2)cc1	-3.19% (inactive)
COc1ccc(-c2cc(NC(C)=O)c3ncc(-c4cc(OC)c(OC)c(OC)c4)n3c2)cn1	-2.13% (inactive)
Fc1ccc(CNc2nc3ccccc3n3nnnc23)cc1	4.29% (inactive)
CN(C(=O)c1cc2c(=O)n3ccccc3nc2s1)C1CCCCC1	8.38% (active)
CCOC(=O)c1cc2c(=O)n3ccccc3nc2n(CC(C)C)c1=NC(=O)c1c(-c2c(F)cccc2Cl)noc1C	8.16% (active)
CN(C)C(=S)N=c1ssc(=S)n1Cc1ccco1	16.1% (active)
Cc1cc(C(=O)N/N=C\C(Br)=C\c2ccccc2)c(C)o1	11.4% (active)
N#CCCCn1c(O)c(N=NC(=O)C(O)c2ccccc2)c2ccccc21 (configuration not stated)	1.76% (inactive)
Cc1ccc(C2NC(=S)NC3=C2N2CCC3CC2)cc1 (configuration not stated)	1.46% (inactive)
CCN1C(=O)[C@H]2[C@@H](c3ccc(C)cc3)N3C(=O)N(c4cccc(Br)c4)C(=O)[C@@]3(CC)[C@H]2C1=O	5.85% (inactive)
COc1ccc(-c2cc3nc(NCCOc4ccccc4)ccn3n2)cc1	0.64% (inactive)
Cc1ccsc1C(=O)NCCc1ccco1	2.23% (inactive)
CN(CCc1ccccn1)C(=O)CCC1CCCN(Cc2ccccc2OC(F)F)C1 (configuration not stated)	0.65% (inactive)
Cc1cc(C)c2c(-n3cccc3)c(C(=O)NNS(=O)(=O)c3ccc(F)cc3)sc2n1	-0.88% (inactive)
O=C(O)c1ccccc1-c1cccc2nncn12	0.6% (inactive)
